From PubChem BioAssay
The source made the active and inactive calls.

Assays:
[1] = biological target: Albumin (Bos taurus) (UniProt P02769); test: compounds binding labelled BSA control protein – biochemical, small-molecule microarray, Alexa647 label, 635/667 nm fluorescence, artefact control for SMM control protein annotation, profiling panel (AID 1118); details: BSA-A647 binding, fluorescence 635 nm, higher = more signal;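 also: score merges 667 nm emission intensity and signal-to-noise per printed compound spot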
[2] = probe aXIP binding to arrayed compounds – biochemical, NeuroSMM set, 635/667 nm fluorescence, primary screen (AID 1119); details: small-molecule microarray, higher = more signal, called active from +8 up or from −8 down;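 also: probe is the protein aXip251-270 applied at 1 µg/mL to compound-printed slides; binding of probe to printed compounds measured as 667 nm fluorescence plus signal to noise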
[3] = probe aNOTCH3 binding on compound microarray – biochemical, small-molecule microarray, 635/667 nm fluorescence, primary screen (AID 1120); details: higher = more signal;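 also: probe is a biotin-tagged antibody raised against NOTCH3 rather than NOTCH3 protein; score merges spot fluorescence near 667 nm with spot signal to noise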
[4] = probe aNOTCH2 binding on compound microarray – biochemical, small-molecule microarray, 635/667 nm fluorescence, primary screen (AID 1121); details: higher = more signal;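 also: score merges feature fluorescence read at 667 nm with its signal to noise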
[5] = biological target: Carbonic anhydrase 2 (Homo sapiens) (UniProt P00918); test: compounds binding carbonic anhydrase 2 – biochemical, small-molecule microarray, Alexa647-labelled CAII, profiling panel (AID 1122); details: CAII-A647 binding fluorescence, higher = more signal
[6] = COS7 lysate on small-molecule microarray, probe aHis, 635 nm (AID 1123); details: COS7 cell lysate, fluorescence, higher = more signal;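 also: z-score combines 667nm fluorescence intensity with signal-to-noise per printed compound spot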
[7] = probe aLAP1 signal on lysate-treated microarray – cell lysate, small-molecule microarray, COS7 lysate, primary screen (AID 1124); details: probe aLAP1, fluorescence, higher = more signal;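 also: lysate comes from COS7 cells expressing LAP1 and is applied at 0.3 µg/mL; score merges spot fluorescence near 667 nm with signal-to-noise over triplicate slides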
[8] = system: Sam68 (KHDRBS1); test: compounds binding KHDRBS1 protein – biochemical, small-molecule microarray, 635 nm fluorescence, primary screen (AID 1125); details: higher = more signal;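 also: score merges 667 nm channel intensity with signal to noise over triplicate slides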
[9] = system: Chordin-like protein 2 (CHRDL2); test: compounds binding chordin-like 2 – biochemical, small-molecule microarray, 635 nm fluorescence, primary screen (AID 1126); details: fluorescence 635 nm, higher = more signal;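 also: printed compound slides probed with Chrdl2 protein at 4 µg/mL for 1 h at 4 C; score merges 667 nm emission intensity with signal to noise over three replicate slides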
[10] = biological target: Concanavalin-A (Canavalia ensiformis) (UniProt P02866); test: compounds binding concanavalin A lectin – biochemical, small-molecule microarray, Alexa647 label, 635 nm, artefact control for SMM control protein annotation, primary screen (AID 1127); details: ConA-A647 binding fluorescence, higher = more signal;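 also: z combines 667 nm emission intensity with signal-to-noise across three replicate slides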
[11] = compounds binding Alexa647 anti-His antibody – biochemical, small-molecule microarray, 635 nm fluorescence, artefact control for SMM control protein annotation, primary screen (AID 1128); details: higher = more signal;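 also: score merges feature fluorescence with signal-to-noise for each printed compound spot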
[12] = system: Human papillomavirus type 1a E7 protein (residues 1-88); test: HPV1a E7 small-molecule binders, primary screen, biochemical, small-molecule microarray, residues 1-88, 635 nm (AID 1129); details: small-molecule microarray binding, fluorescence 635 nm; higher = more signal
[13] = biological target: Focal adhesion kinase 1 (Homo sapiens) (UniProt Q05397); test: PTK2 protein binding on printed compound slides – biochemical, small-molecule microarray, 635/667 nm fluorescence, BSA, DTT, primary screen (AID 1130); details: 635 nm fluorescence, higher = more signal;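 also: composite of spot emission at 667 nm and signal to noise over triplicate slides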
[14] = system: Fibrinogen (Alexa647-labelled); test: Alexa647-fibrinogen binding to printed small molecules – biochemical, small-molecule microarray, 635/667 nm fluorescence, artefact control for SMM control-protein annotation, profiling panel (AID 1131); details: fibrinogen-A647 binding fluorescence, higher = more signal;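 also: z-score merges 667 nm fluorescence with per-spot signal-to-noise over triplicate slides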
[15] = biological target: Follistatin (Homo sapiens) (UniProt P19883); test: FST protein binding to printed compounds – biochemical, small-molecule microarray, 635/667 nm fluorescence, primary screen (AID 1132); details: 635 nm fluorescence, higher = more signal
[16] = biological target: Fibroblast growth factor 2 (Homo sapiens) (UniProt P09038); test: basic fibroblast growth factor binding to printed compounds – biochemical, small-molecule microarray, 635/667 nm fluorescence, primary screen (AID 1133); details: FGF2, fluorescence 635/667, higher = more signal
[17] = JC-1 mitochondrial potential readout, lung cancer cells – cell-based, A549, JC-1 fluorescence, basal, 24 h, 100 nL, profiling panel (AID 1138); details: higher = more signal;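 also: A549 lung adenocarcinoma cells under basal conditions with no added stimulus; test concentration not given here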
[18] = system: Lefty1; test: Lefty1 protein binding to printed compounds – biochemical, small-molecule microarray, 635/667 nm fluorescence, primary screen (AID 1139); details: fluorescence 635/667, higher = more signal
[19] = system: wheat germ agglutinin (Triticum aestivum), Alexa647-labelled; test: Alexa647-WGA lectin binding to printed small molecules – biochemical, small-molecule microarray, 635/667 nm fluorescence, artefact control for SMM control-protein annotation, profiling panel (AID 1140); details: WGA-A647 binding, 635 nm fluorescence, higher = more signal;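 also: score merges 667 nm feature emission with signal to noise over triplicate slides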
[20] = biological target: Luciferin 4-monooxygenase (Photinus pyralis) (UniProt P08659); test: inhibition of purified Photinus pyralis luciferase – biochemical, luminescence, purified enzyme, 2006 set, primary screen (AID 1141); details: purified firefly luciferase, SteadyGlo luminescence, 30 min; higher = more signal, called active from +8 up or from −8 down;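 also: cell-free assay with purified firefly luciferase at 100 ng per well in PBS; test concentration not given here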
Luciferin 4-monooxygenase (Photinus pyralis), sequence (P08659 whole entry, looked up): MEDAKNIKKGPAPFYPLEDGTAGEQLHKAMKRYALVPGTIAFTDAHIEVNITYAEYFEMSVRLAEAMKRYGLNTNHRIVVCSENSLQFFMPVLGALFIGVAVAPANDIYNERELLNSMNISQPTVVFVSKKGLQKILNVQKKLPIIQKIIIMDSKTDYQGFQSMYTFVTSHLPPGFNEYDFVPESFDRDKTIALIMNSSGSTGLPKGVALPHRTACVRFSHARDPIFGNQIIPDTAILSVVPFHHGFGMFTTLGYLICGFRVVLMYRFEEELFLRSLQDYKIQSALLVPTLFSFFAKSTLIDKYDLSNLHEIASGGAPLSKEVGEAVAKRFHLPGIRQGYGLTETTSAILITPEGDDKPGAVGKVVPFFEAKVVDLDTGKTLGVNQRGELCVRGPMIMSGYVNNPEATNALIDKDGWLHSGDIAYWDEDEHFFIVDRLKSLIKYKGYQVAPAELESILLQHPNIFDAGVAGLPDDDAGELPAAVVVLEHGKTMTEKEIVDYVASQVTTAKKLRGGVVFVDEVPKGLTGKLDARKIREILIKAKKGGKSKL

Follistatin (Homo sapiens), sequence (P19883 whole entry, looked up): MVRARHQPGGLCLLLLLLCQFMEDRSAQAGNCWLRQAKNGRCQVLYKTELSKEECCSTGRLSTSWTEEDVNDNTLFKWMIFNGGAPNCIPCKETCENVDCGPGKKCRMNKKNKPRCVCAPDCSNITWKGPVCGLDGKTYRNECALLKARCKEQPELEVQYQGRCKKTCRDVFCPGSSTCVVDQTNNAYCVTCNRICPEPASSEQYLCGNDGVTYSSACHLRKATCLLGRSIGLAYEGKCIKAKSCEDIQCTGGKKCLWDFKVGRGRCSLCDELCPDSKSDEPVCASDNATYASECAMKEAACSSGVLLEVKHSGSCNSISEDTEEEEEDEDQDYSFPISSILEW
Albumin (Bos taurus), sequence (P02769 whole entry, looked up): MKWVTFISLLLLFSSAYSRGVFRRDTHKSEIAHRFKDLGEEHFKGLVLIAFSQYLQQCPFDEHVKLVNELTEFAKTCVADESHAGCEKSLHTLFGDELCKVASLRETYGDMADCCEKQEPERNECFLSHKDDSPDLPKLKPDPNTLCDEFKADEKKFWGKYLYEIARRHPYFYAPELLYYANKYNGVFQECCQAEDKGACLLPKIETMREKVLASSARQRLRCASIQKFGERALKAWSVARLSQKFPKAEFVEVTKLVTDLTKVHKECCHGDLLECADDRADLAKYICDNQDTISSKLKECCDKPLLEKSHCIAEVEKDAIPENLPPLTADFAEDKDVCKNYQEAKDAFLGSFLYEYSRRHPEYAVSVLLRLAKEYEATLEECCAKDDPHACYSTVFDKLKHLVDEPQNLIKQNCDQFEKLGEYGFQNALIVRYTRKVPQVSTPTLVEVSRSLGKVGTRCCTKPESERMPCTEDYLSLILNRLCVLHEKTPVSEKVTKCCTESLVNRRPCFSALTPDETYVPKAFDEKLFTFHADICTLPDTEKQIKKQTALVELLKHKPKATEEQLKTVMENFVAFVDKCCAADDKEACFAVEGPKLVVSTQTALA
Concanavalin-A (Canavalia ensiformis), sequence (P02866 whole entry, looked up): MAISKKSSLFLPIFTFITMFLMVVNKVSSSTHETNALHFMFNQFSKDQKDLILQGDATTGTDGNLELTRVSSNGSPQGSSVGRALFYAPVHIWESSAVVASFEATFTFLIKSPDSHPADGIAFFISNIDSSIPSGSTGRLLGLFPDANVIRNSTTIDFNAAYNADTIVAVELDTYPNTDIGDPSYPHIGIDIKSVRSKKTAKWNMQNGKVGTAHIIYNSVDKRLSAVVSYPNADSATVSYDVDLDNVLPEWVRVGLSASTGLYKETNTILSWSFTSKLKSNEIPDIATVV
Fibroblast growth factor 2 (Homo sapiens), sequence (P09038 whole entry, looked up): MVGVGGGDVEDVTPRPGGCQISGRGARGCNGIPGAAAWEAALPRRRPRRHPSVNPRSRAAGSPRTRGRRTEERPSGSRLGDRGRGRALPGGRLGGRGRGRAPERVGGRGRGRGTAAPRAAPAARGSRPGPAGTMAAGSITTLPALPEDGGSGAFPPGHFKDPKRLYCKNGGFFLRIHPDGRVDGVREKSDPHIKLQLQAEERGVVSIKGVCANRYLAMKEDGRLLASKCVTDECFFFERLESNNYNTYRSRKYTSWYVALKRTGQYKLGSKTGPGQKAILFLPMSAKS
Focal adhesion kinase 1 (Homo sapiens), sequence (Q05397 whole entry, looked up): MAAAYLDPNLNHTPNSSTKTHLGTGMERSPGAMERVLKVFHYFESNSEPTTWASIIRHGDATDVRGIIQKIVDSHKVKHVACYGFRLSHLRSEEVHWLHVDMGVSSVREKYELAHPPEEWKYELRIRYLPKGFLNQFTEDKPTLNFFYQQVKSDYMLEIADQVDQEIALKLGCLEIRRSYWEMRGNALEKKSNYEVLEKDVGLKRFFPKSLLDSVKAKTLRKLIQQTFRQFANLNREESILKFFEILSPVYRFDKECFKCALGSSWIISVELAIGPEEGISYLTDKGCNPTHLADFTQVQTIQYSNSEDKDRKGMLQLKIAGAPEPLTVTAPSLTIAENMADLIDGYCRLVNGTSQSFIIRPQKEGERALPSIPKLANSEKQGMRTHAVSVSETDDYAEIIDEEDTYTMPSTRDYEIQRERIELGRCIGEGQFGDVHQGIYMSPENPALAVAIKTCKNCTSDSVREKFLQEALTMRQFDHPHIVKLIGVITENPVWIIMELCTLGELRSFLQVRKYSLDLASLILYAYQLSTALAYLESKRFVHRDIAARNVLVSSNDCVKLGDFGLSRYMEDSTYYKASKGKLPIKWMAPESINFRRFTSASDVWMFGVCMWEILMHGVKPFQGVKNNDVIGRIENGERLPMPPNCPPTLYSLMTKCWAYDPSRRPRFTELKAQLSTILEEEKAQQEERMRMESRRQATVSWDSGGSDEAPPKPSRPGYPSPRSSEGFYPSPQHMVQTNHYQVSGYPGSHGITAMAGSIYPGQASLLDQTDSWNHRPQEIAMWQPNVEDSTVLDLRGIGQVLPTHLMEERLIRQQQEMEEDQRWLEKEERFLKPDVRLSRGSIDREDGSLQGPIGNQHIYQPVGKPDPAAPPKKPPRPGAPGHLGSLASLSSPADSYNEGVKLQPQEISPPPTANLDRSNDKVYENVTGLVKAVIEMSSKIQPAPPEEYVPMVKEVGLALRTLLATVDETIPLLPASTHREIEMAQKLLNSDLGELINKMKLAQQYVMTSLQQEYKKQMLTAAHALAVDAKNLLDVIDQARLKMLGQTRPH

SMILES | composite z-score [1] | composite Z-score [2] | composite z-score [3] | composite z-score [4] | composite z-score [5] | composite z-score [6] | composite z-score [7] | composite z-score [8] | composite z-score [9] | composite z-score [10] | composite z-score [11] | composite z-score [12] | composite z-score [13] | composite z-score [14] | composite z-score [15] | composite z-score [16] | z-score [17] | composite z-score [18] | composite z-score [19] | z-score [20]
Cc1ccc(S[C@]2(C(=O)NCCCN(C)C)CC(=O)N(Cc3ccccc3)[C@@H]2c2ccc(CO)cc2)cc1 | -0.173 | -0.72 (inactive) | -0.279 | 0.027 | 0.621 | 0.018 | 0.973 | -0.145 | -0.85 | -0.785 | -0.786 | -0.335 | -0.371 | -0.865 | 0.0417 | -0.734 | 0.803 | -1.53 | -0.0701 | -1.1 (inactive)
O=C1OCC=C[C@H]2OC34C=CCN(c5ccc(Cl)cc5)C(=O)[C@H]3N(CCCO)C(=O)[C@@H]4[C@@H]12 (stereo not given in full) | -1.3 | -0.265 (inactive) | -0.254 | -0.164 | 0.96 | 0.446 | -0.0727 | -0.819 | -1.6 | -0.927 | -0.562 | -0.799 | 0.29 | -1.02 | -0.706 | -0.708 | -0.353 | -0.672 | -0.748 | -0.429 (inactive)
O=C(NCC(O)CO)[C@@]1(Cc2ccccc2)COC(c2ccc(OCCCO)cc2)=N1 (stereo not given in full) | 0.536 | -0.936 (inactive) | -0.0984 | -0.189 | 0.738 | 0.737 | -0.192 | -0.274 | -0.445 | -1.4 | 0.0139 | 0.0528 | 0.216 | 0.531 | -0.453 | 0.0393 | -0.165 | -0.743 | 0.488 | 0.37 (inactive)
CC(C)NC(=O)[C@@H]1c2ccccc2C(=O)N(C2CCCCC2)[C@H]1c1ccc(CO)cc1 | -0.338 | -0.101 (inactive) | -0.0731 | -0.0326 | 0.336 | 1.47 | -0.0044 | 0.77 | -0.329 | 0.661 | 2.71 | 1.15 | 0.517 | 0.137 | 0.449 | 0.525 | 0.483 | -0.161 | 0.577 | 0.202 (inactive)
CC(C)C(CO)N1C(=O)[C@@H]2[C@H]3C(=O)OCC=C[C@H]3OC23C=CCN(c2ccc4ccccc4c2)C(=O)[C@@H]13 (stereo not given in full) | -0.524 | 0.508 (inactive) | -0.193 | -0.155 | 0.561 | -0.572 | 0.42 | -0.878 | -1.32 | -0.362 | -0.151 | -1.29 | -0.493 | -0.581 | -0.851 | -1.18 | 0.742 | -0.842 | -0.328 | -0.194 (inactive)
COCCOC(=O)N1C(=O)[C@@]2(c3cc(C#CCC(C(=O)OC)C(=O)OC)ccc31)[C@H](c1ccc(OCCO)cc1)N1[C@H](c3ccccc3)[C@H](c3ccccc3)OC(=O)[C@H]1[C@@H]2C(=O)NC[C@H](O)c1ccccc1 | 0.599 | -0.33 (inactive) | 0.272 | -0.132 | 0.563 | 2.42 | 0.41 | 1.32 | 0.45 | 1.01 | 1.18 | 1.22 | 0.418 | 0.952 | 1.29 | 1.7 | -0.95 | 1.15 | 0.422 | -0.056 (inactive)
CCCCN1CC=CC23O[C@@H]4/C=C\CCCOC(=O)C4[C@H]2C(=O)N(C(C)CO)[C@@H]3C1=O (stereo not given in full) | 0.962 | 0.727 (inactive) | -0.222 | -0.151 | 0.839 | 0.296 | 0.203 | -0.296 | 0.112 | -1.23 | -1.02 | -0.582 | -0.56 | 0.347 | -0.446 | -0.38 | 0.532 | -0.291 | -0.362 | -0.315 (inactive)
CCCNC(=O)[C@@]1(C)c2ccccc2C(=O)N(Cc2ccc(OC(F)(F)F)cc2)[C@H]1c1ccc(CO)cc1 | 0.132 | 2.11 (inactive) | -0.0397 | -0.0035 | 0.267 | -0.517 | 0.727 | 0.565 | -0.602 | 0.949 | -0.607 | 1.11 | 0.275 | 0.264 | 0.778 | 0.557 | 1.07 | -0.526 | 0.419 | -0.166 (inactive)
C[N+](C)(C)CCCCNC(=O)[C@H]1C[C@H]2C(=O)N3CCC[C@H]3C(=O)N2[C@H]1c1ccc(O)cc1 | -0.926 | -0.388 (inactive) | 0.0793 | -0.0449 | 0.627 | 2.08 | 0.625 | 0.895 | 1.21 | 1.09 | 2.67 | -0.0698 | 0.446 | 0.228 | 1.46 | 1.81 | -0.515 | 1.49 | 0.282 | -0.679 (inactive)
[N-]=[N+]=NCc1ccccc1C[C@]1(C(=O)NCCN2CCOCC2)N=C(c2ccc(OCCCO)cc2)O[C@H]1c1ccccc1CN=[N+]=[N-] | 0.825 | -0.0191 (inactive) | 0.399 | -0.0474 | 0.337 | -0.827 | 0.736 | 1.13 | -0.0255 | 1.05 | 1.09 | 1.21 | 1.43 | 0.99 | 1.11 | 0.783 | 0.963 | 0.886 | 0.495 | 0.203 (inactive)
O=c1cccc(-c2ccccc2)o1 | 0.66 | 2.27 (inactive) | -0.0933 | -0.0974 | 0.51 | -0.295 | -0.0258 | -1.1 | 0.223 | -0.234 | -0.192 | -0.377 | 0.192 | -0.468 | 0.145 | -0.417 | 0.103 | -0.57 | 0.143 | 0.616 (inactive)
